# Assay outcomes from PubChem BioAssay.
# NOD2 RIPK2 PPI = NOD2-RIPK2 protein interaction inhibition. actives 0.38% (n = 360,000). inhibition, % at 4.98 µM. CHO BLA complementation NOD2-RIPK2, CCF4 ratio; in the data active = inhibition above about 21%;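 also: 0% = vehicle only and 100% = reference blocker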
# TLR4 MyD88 comp = TLR4-MyD88 interaction inhibition in cells; O00206+Q99836; HeLa CL3-4 TLR4/MyD88 BLA complementation, FRET ratio; inhibition, % at 8.4 µM; actives 0.18% (n = 200,000); in the data active = inhibition above about 25%;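 also: 0% = vehicle and 100% = reference inhibitor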
# TMEM16A act = mouse TMEM16A channel activation, primary screen. Q8BHY3. HEK293 TMEM16A/YFP-H148Q/I152L, iodide quench fluorescence; active compounds read low. B-score at 10 µM. actives 0.3% (n = 340,000);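 active = fluorescence-ratio B-score plate-corrected deviation score at least 3 library SD below zero, with starting fluorescence score within 5 deviations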;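 also: channel opened by trigger with iodide after compound preincubation; score built on the fluorescence ratio of max minus min over baseline; more negative score means more quench and so TMEM16A activation or potentiation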
# ANO1 block = mouse TMEM16A channel inhibition, primary screen; Q8BHY3; HEK293 TMEM16A/YFP iodide influx fluorescence, ionomycin; normalized B-score (activity score, 25-100; higher = stronger inhibition) at 10 µM; actives 1.2% (n = 310,000); AID 588511;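 active = ratio plate-corrected score three or more library SD toward inhibition, starting fluorescence score within five deviations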;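 also: score derived from kinetic fluorescence span divided by baseline fluorescence per well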
# GRK2 aptamer HTS = human GRK2 inhibition via aptamer displacement. AID 488847. bead flow cytometry, FAM-aptamer displacement from GRK2. P25098. actives 0.59% (n = 330,000). inhibition of aptamer binding, % at 10 µM;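 active = inhibition of aptamer binding above 40%, roughly 3 SD of noise, on plates passing a quality check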;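 also: median bead fluorescence of bound FAM aptamer so fluorescent compounds give negative values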
# TLR9-MyD88 inh = blocks human TLR9 binding to MyD88 | Q9NR96+Q99836 | CHO BLA complementation TLR9-MyD88, CCF4 FRET ratio | inhibition, % at 4.98 µM | actives 0.21% (n = 340,000) | AID 504734;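 active = inhibition above the mean over all tested compounds plus 3 SD, cut at about 21% in these data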;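 also: 0% = DMSO only wells and 100% = clavulanate BLA inhibitor control wells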
# TMEM16A reconf = TMEM16A (mouse) chloride channel inhibition, re-confirmation | shares compounds with ANO1 block | HEK293 TMEM16A/YFP-H148Q, iodide quench fluorescence; ionomycin added to raise cell calcium | inhibition, % at 10 µM | actives 39% (n = 2,300) | AID 652189;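 active = mean duplicate percent inhibition, scaled so buffer wells are 0 and the reference blocker 100, over three buffer SD above buffer mean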
# TMEM16A Ca cntr = alters calcium mobilization in TMEM16A HEK293 cells, counter-screen. calcium response (% of ionomycin), % at 10 µM. TMEM16A/YFP HEK293, Fluo4 calcium mobilization. shares compounds with ANO1 block. actives 2% (n = 2,300);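 active = duplicate-averaged calcium signal over 20% of the ionomycin maximum, relative to buffer baseline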;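 also: each well's signal is peak minus trough fluorescence divided by its pre-addition baseline; 0% = buffer wells and 100% = ionomycin wells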
# YFP-HEK293 quench = acts in parental YFP-HEK293 cells lacking TMEM16A, counter-screen | shares compounds with ANO1 block | iodide YFP quench, ionomycin | YFP ratio F(max-min)/F0 at 10 µM | 2,300 tested, under 10 active;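 active = yellow fluorescent protein signal ratio exceeding the buffer control mean by over 5 SD of those controls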;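 also: ratio is mean of duplicate wells from kinetic YFP trace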
# ClC-1 inh = rat ClC-1 inhibition, TMEM16A specificity screen; shares compounds with ANO1 block; CHO ClC-1-YFP, iodide influx fluorescence quench; iodide control reads 0, buffer control 100; ratio percent, % at 10 µM; 2,300 tested, under 10 active;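 active = duplicate-mean ratio percent above the mean of iodide-only control wells, which defines zero, plus 5 of their SD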;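 also: higher percent means stronger block of ClC-1 iodide influx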
# Active calls of the source: *; i = inactive; x = no result shown. An excerpt weighted towards active compounds, which were near 2.2% of everything screened.
SMILES,NOD2 RIPK2 PPI,TLR4 MyD88 comp,TMEM16A act,ANO1 block,GRK2 aptamer HTS,TLR9-MyD88 inh,TMEM16A reconf,TMEM16A Ca cntr,YFP-HEK293 quench,ClC-1 inh
CCc1cc(-c2nnn(CCC3COCCO3)c2CC)ccc1-c1cn(Cc2ccccc2)nn1 (centres undefined),7,x,x,x,x,3,x,x,x,x
COc1ccccc1C1CCN(c2ccc(CO)cc2[N+](=O)[O-])CC1,5,x,i,25*,3,-7,i,i,-1.1,-16
Cc1cccc(S(=O)(=O)NC(=O)C2(C)CCN2C(=O)c2cccc(F)c2)c1 (centres undefined),-18,x,x,x,x,x,x,x,x,x
CCC(=O)N1CCC(C)(C(=O)Nc2ccc(OC)c(OC)c2)C1 (centres undefined),-11,x,x,x,x,x,x,x,x,x
CC/C(=N\OC(=O)c1ccc(OC(C)C)cc1)c1ccc(C)cc1,8,0,i,100*,0,0,i,i,-1.3,-23
CCOC(=O)C1CCN(c2c(NCCN3CCCCC3C)c(=O)c2=O)CC1 (centres undefined),0,4,i,100*,0,-7,i,i,-1.3,-10
CCN(CC)S(=O)(=O)c1ccc(S(=O)(=O)Nc2c(C)nn(C)c2C)cc1,-2,x,i,25*,0,-1,30%*,i,-0.91,-5
COc1ccc(-c2ccc(-c3nnc(Cc4ccc(OC)c(OC)c4)o3)cc2)cc1,3,17,i,25*,0,-12,i,i,-1.3,-2
CCOC(=O)C1(Cc2cccc(OC)c2)CCN(C/C=C/c2ccc(OC)cc2)CC1,2,1,i,25*,2,-4,i,i,-1.2,-18
CCOC(=O)c1cccc(NC(=S)NCc2ccc(C)cc2)c1,-9,1,i,i,4,6,x,x,x,x
CCOC(=O)c1sc(NC(=O)c2cccc(S(=O)(=O)N3CCc4ccccc43)c2)c(C#N)c1C,3,x,i,25*,2,4,26%*,i,-0.89,-5
Cc1cc(C(=O)OCC(=O)Nc2ccc(F)cc2F)c(C)o1,-1,3,i,100*,5,5,i,i,-0.87,-16
Cc1cccc(Nc2c(F)c(F)c(F)c(F)c2C(=O)O)c1,0,8,i,i,4,0,x,x,x,x
O=c1cc(/N=C/c2coc3c(ccc4ccccc43)c2=O)[nH]c(=S)[nH]1,-13,-7,i,i,2,-12,x,x,x,x
COc1cccc(OCCN2CCN(c3ncnc4c3cnn4-c3ccccc3)CC2)c1,-5,-4,i,100*,0,0,i,i,-0.88,-10
O=C(CCc1ccccc1)c1c(O)cc(O)cc1O,1,x,i,100*,1,-1,47%*,i,-0.97,-2
CCOC(=O)CCSc1nc(C(C)(C)C)cc(C(F)(F)F)c1C#N,-6,-1,i,100*,0,-3,i,i,-1.2,-6
Cc1nc(NCCc2ccccc2)c2oc3ccccc3c2n1,8,13,i,25*,0,-4,i,i,-1,-24
Cc1ccc(NC(=O)CSc2ncnc3ccccc23)cc1S(=O)(=O)N1CCCCCC1,8,-5,i,25*,0,15,27%*,i,-1.2,-16
